PubChem BioAssay AID1671192 (National Center for Advancing Translational Sciences (NCATS), 2021)
Inconclusive results are not listed. A number with no mark means an inactive call. The call rests on the fitted dose curve; in most records, active means well fitted curve in the direction sought with a large enough effect; inconclusive means small, poorly fitted or top-dose-only effect, or another doubt; inactive means no such curve, though single readings can be large or run the other way.

Target: Polyunsaturated fatty acid lipoxygenase ALOX15 (Homo sapiens) (UniProt P16050)
Assay: Counterscreen qHTS for inhibitors of human arachidonate 12S-lipoxygenase (ALOX12): ALOX15 Assay; further: 0% is about no effect
Conditions: purified ALOX15 enzyme activity; series mostly up to 110 µM; activity change, negative = inhibition: at the top concentration
In short: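 Xylenol orange–ferric complex formation, read as the 573 nm to 405 nm absorbance ratio, tracks product from 50 uM arachidonic acid turned over for 30 min at RT. Enzyme is 40 nM ALOX15, pH 7.5 HEPES buffer, compound-preincubated 15 min.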

Sequence of Polyunsaturated fatty acid lipoxygenase ALOX15 (Homo sapiens) (P16050 whole entry, looked up): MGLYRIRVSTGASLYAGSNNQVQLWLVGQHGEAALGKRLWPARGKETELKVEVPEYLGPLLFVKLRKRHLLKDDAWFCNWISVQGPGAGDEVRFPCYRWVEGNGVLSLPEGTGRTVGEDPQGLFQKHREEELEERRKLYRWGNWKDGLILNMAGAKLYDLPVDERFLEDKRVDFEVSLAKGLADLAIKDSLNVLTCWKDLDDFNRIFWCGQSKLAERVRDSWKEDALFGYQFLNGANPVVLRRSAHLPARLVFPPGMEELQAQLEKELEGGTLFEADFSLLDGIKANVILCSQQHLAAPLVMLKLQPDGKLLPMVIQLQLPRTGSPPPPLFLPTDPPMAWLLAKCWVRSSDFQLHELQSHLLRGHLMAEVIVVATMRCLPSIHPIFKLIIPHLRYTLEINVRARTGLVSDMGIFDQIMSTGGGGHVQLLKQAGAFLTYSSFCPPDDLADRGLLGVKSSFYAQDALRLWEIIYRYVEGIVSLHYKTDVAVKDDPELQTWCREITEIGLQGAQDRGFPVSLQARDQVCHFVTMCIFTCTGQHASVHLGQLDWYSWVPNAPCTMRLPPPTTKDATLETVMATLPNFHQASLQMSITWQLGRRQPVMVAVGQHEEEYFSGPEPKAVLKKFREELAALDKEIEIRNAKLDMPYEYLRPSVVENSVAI

SMILES	activity change, negative = inhibition
COc1cc(CN2CCCCC23Cc2ccccc2CNC3=O)ccc1F (stereo not drawn)	-15.7%
O=C(C1CCCC1)N1CC2(CCN(Cc3ccc(Cl)cc3)C2)Cc2ccccc21 (stereo not drawn)	-17.1%
O=C1NCc2ccccc2CC12CCN(Cc1ccc([N+](=O)[O-])cc1)C2 (stereo not drawn)	0.993%
O=Cc1cccc(N2CCN(C(=O)c3ccncc3)CC2=O)c1	-22.8% [at 146 µM]
Cc1cc(C(=O)NCc2ccc(F)cc2)c2c(C3CCCNC3)noc2n1 (stereo not drawn)	-6.25%
O=C(c1ccncc1)N1CCCC(c2nnc3n2CCNC3)C1 (stereo not drawn)	11.3% [at 146 µM]
CN1CC(=O)N(C2CCCNCC2)Cc2c(NCC(C)(C)C)ncnc21 (stereo not drawn)	12.5%
CCCN1CCC2(Cc3ccccc3CN(C(=O)Cc3ccc(O)cc3)C2)C1 (stereo not drawn)	-27.1%
CSc1ccc(-c2ccc(C=O)cc2)cc1	-27.8% [at 233 µM]
c1cc(NCCN2CCCC2)ccn1	-9.88% [at 233 µM]
Fc1ccc(OC2CN(Cc3ccc(C(F)(F)F)cc3)C2)cc1F	-13% [at 146 µM]
CN1CCC(C(=O)N2Cc3ccccc3OC3(CCN(C(=O)N(C)C)CC3)C2)CC1	-19.9%
Cc1noc(C)c1C(=O)N1Cc2ccccc2CC2(CCN(C)C2)C1 (stereo not drawn)	-17.4% [at 146 µM]
CCN1CCCC2(Cc3ccccc3CN([S+](=O)([O-])c3ccccc3)C2)C1 (stereo not drawn)	-25.9%
COC[C@@H]1CCCN1c1ncnc2c1CN(C1CCCNCC1)C(=O)CN2C (stereo partly drawn)	-17.6%
O=C(N1CCCC1)N1CCn2c(nnc2-c2cncc(Br)c2)C1	-11.1%
O=C(O)CCC(=O)N1Cc2ccccc2CC2(CCCN2CC2CCNC2)C1 (stereo not drawn)	-30.7%
Cc1cc(C)c(S(=O)(=O)c2nnn3c2nc(NCCCOC(C)C)c2ccccc23)c(C)c1	-24%
COc1ccc(C(=O)N2CCn3c(nnc3C3CCNCC3)C2)cc1	-8.92%

SMILES	activity change, negative = inhibition
CN1CC(=O)N(c2ccccc2F)Cc2c(NC3CCNCC3)ncnc21	-20.5%
Cn1nc(C2CCCN2)c2c(C(=O)NCc3ccc(F)cc3)cc(C3CC3)nc21 (stereo not drawn)	-22.9%
O=Cc1cccc(-c2cncc(C(=O)O)c2)c1	-14.3% [at 146 µM]
CCN(CC)CC(C)NC (stereo not drawn)	-25.9% [at 343 µM]
Cc1cc(C(=O)NC2CCNCC2)c2c(C3CCNCC3)noc2n1	1.65% [at 146 µM]
COc1cccc(-c2ccc(CN3C4CCC3CN(C(=O)Nc3ccccc3F)C4)cc2)c1	-19%
O=C(c1ccc(C(F)(F)F)cc1)N1CCc2nc(C3CC3)nc(-c3ccc(Cl)cc3)c2C1	-41.7%
NCCCC(=O)N1CCC2(CC1)CC(NC(=O)CN)c1ccccc12 (stereo not drawn)	-21%
CN1CC(=O)N(C2CCCNCC2)Cc2c(NCCc3ccccc3F)ncnc21 (stereo not drawn)	-27.6%
CCC(=O)N1Cc2ccccc2CC2(CCN(CC3CCNC3)C2)C1 (stereo not drawn)	-13.1% [at 146 µM]
CCC(=O)N1Cc2ccccc2CC2(CCCN(CC3CCNCC3)C2)C1 (stereo not drawn)	-9.04%
O=C1NCc2ccccc2CC12CCN(Cc1ccnc3ccccc13)CC2	-17.8%
COCCNC(=O)c1cc(C)nc2onc(C3CCNC3)c12 (stereo not drawn)	-0.291% [at 146 µM]
CN1CC(=O)N(c2cccc(F)c2)Cc2c1ncnc2N1CCC(F)CC1	-12.8%
COc1ccc(CNc2ncnc3c2CN(C2CCCNCC2)C(=O)CN3C)cc1 (stereo not drawn)	8.84%
CCN1CCCCC12Cc1ccccc1CN(C(=O)C1CCN(C)CC1)C2 (stereo not drawn)	-5.74%
CN1CC(=O)N(C2CCNC2)Cc2c(NC3CCCC3)ncnc21 (stereo not drawn)	-2.56% [at 146 µM]
CC(=O)NCC(=O)N1Cc2ccccc2CC2(CCCN(CC3CCNC3)C2)C1 (stereo not drawn)	-23.6%
O=C(O)CCCC(=O)N1Cc2ccccc2CC2(CCCN2Cc2ccccc2)C1 (stereo not drawn)	-13.6%
